# PubChem BioAssay AID2283197 (EPA ToxCast)
# The source made the active and inactive calls. Rule for the calls: active = hit-call score of the fitted dose curve at least 0.9, where 1 is the maximum; inactive = score below 0.9.
# Target: human Protein Kinase D2 (PKD2), PRKD2 (gene 25865) (UniProt Q9BZL6)
# Assay: NVS_ENZ_hPKD2: NovaScreen (NVS) Enzymatic Assay for human Protein Kinase D2 (PKD2)
# Method: NVS_ENZ_hPKD2 is a biochemical, single-readout assay that uses extracted gene-proteins in a cell-free assay. Measurements were taken 1 hour after chemical dosing in a 384-well plate.NVS_ENZ_hPKD2 is one of one assay component(s) measured or calculated from the NVS_ENZ_hPKD2 assay. It is designed to make measurements of enzyme activity, a form of enzyme reporter, as detected with fluorescence intensity signals by Fluorescence and electrophoretic mobility shift technology.Data from the assay component NVS_ENZ_hPKD2 was analyzed into 1 assay endpoint. This assay endpoint, NVS_ENZ_hPKD2, was analyzed in the positive analysis fitting direction relative to DMSO as the negative control and baseline of activity. Using a type of enzyme reporter, loss-of-signal activity can be used to understand changes in the enzymatic activity as they relate to the gene PRKD2. Furthermore, this assay endpoint can be referred to as a primary readout, because this assay has produced multiple assay endpoints where this one serves a enzymatic activity function. To generalize the intended target to other relatable targets, this assay endpoint is annotated to the kinase intended target family, where the subfamily is serine/threonine kinase.
# Binding assays used specific radioligands (tritiated, iodinated) with non-radioactive competitive displacement ligands in agonist or antagonist protocols (as indicated) and various reference compounds and inhibitors to titrate specific binding to receptors and transporters. Most enzyme assays (CYPs, kinases, phosphatases, proteases, HDACs) used recombinant protein and specific substrates (fluorescence mostly, some colorimetric and radioactive) and inhibitors, followed by a biochemical separation of substrate and product. All assays for the biochemical HTS were initially run in duplicate at a single concentration (10 uM for CYP450 assays and 25 uM for all others). Assay-chemical combinations meeting a pre-defined threshold (e.g., 30% inhibition and other criteria defined below) were then run in singleton concentration-response format with maximum concentration of 20 uM for CYPs and 50 uM for all others. Each assay was run with positive and negative controls, and concurrent controls on every plate. The follow-up (secondary) screen tested active chemical-pairs in concentration series, as well as a few additional assays not tested in the primary screen, some selected negative inactives, and several cases re-run in the concentration series for confirmatory purposes.
# Sequence of human Protein Kinase D2 (PKD2), PRKD2 (gene 25865) (Q9BZL6 whole entry, looked up): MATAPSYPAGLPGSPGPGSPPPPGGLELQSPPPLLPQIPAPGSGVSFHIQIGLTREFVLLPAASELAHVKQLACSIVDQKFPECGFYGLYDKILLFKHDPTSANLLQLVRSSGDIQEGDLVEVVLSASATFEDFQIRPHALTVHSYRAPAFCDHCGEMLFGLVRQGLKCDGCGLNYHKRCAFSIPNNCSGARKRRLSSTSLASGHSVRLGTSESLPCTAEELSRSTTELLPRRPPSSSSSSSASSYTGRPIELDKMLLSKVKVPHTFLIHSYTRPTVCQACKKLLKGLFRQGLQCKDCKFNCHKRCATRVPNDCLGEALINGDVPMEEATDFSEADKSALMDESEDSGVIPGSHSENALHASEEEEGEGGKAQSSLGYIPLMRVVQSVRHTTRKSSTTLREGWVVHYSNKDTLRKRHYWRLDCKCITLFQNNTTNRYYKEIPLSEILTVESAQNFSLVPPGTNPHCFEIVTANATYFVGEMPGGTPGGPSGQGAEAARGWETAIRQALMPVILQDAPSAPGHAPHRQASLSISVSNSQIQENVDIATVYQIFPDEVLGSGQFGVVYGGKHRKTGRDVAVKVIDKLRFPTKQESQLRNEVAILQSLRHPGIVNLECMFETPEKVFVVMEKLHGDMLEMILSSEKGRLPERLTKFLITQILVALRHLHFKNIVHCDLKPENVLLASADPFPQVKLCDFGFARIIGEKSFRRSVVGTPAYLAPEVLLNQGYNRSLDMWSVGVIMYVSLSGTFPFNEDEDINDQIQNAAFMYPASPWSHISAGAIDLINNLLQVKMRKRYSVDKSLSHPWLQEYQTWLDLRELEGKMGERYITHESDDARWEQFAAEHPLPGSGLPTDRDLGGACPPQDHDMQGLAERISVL
Compound,outcome,AC50
O=C(Nc1ccccc1)Nc1ccnc(Cl)c1,inactive,
COc1ccc(C(c2ccc(OC)cc2)C(Cl)(Cl)Cl)cc1,inactive,
O=C(Nc1ccccc1)Nc1cnns1,inactive,
Oc1ccc(Cl)cc1Cc1ccccc1,,25 µM (active)
